ALR H2O2 inh: inhibitors of human ALR sulfhydryl oxidase, primary screen, biochemical, H2O2 detection, HRP-luminol luminescence, single point; FAD-linked sulfhydryl oxidase ALR (Homo sapiens), P55789; purified ALR, DTT oxidation; inhibition, % (concentration not given with the values); actives 3.8% (n = 290,000); AID 485317, 2010;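 active = mean replicate inhibition above about 79%, with every replicate also reaching it, limit read from the data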
Target sequence (P55789 whole entry, looked up): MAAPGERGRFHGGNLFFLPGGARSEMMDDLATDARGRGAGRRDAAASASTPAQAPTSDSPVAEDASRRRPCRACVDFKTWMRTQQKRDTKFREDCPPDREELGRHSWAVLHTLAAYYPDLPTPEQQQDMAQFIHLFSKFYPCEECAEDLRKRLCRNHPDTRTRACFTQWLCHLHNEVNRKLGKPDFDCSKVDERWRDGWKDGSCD
Bfl-1 A1 inh: caspase 3/7 activation in MEF A1-2A-BIM cells, primary screen, A1 inhibitor project, cell-based, luminescence, HTS; actives 0.066% (n = 330,000); caspase activation, % (concentration not given with the values); AID 2462, 2010; Caspase-Glo 3/7 luminescence, 3 h; percent of clofoctol response, vehicle zero;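 active = over half of replicate activation scores above 10%, or exactly half above 10 with the replicate mean above 10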
AHR act: AHR activators, primary screen, cell-based, luminescence, luciferase reporter, human; Aryl hydrocarbon receptor (Homo sapiens), P35869; AHR-responsive luciferase reporter cells; activation, % at 5 µM; actives 2.5% (n = 320,000); AID 2796, 2010; in the data active = activation above about 47%;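 also: 0% = vehicle wells and 100% = reference agonist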
SUMO Mot1 rescue: yeast Mot1-301 growth rescue at high temperature, primary screen, SUMOylation pathway inhibitor project, S. cerevisiae, ATP luminescence, 38.5C; AID 2716, 2010; growth rescue, % at 18.8 µM; actives 1% (n = 320,000); S. cerevisiae Mot1-301 growth rescue; percent above DMSO median, 100 means doubled;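 active = every valid replicate shows activation above 250% relative to neutral control wells; inactive = the rest, any valid replicate at or below 250%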;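 also: OY570 slx delta 5 strain wells were the positive control but not used for scaling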
VLA-4 inh: inhibition in human VLA-4 binding assay, primary screen, VLA-4 allosteric modulator project, MLPCN library, flow cytometry, VLA-4 expressing cells; Integrin alpha-4 (Homo sapiens), P13612; ligand binding flow cytometry; inhibition, % (about 7 µM as worked out from the volumes in the protocol); actives 0.2% (n = 330,000); AID 2557, 2010; in the data active = inhibition above about 50%
Efflux pump inh: inhibitors of Candida efflux pumps in yeast, primary screen, S. cerevisiae, Nile Red, multiplex; S. cerevisiae Candida pump triplex; inhibition, % at 10 µM; actives 0.44% (n = 330,000); AID 485275, 2010;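 active = plate passing quality check with inhibition over a set limit, or well fluorescence over plate mean plus 4 SD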;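 also: Nile Red retained in pooled yeast measured as flow cytometry median fluorescence; 0% = buffer negative control and 100% = Enniatin B positive control; higher means more Nile Red kept so more efflux inhibition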
* marks the source's active call; other numbers are inactive results. Sampled rows, rich in hits. Any-hit rate of the full collection: about 7.2%.

COc1ccc(C(N)CCc2ccco2)cc1 (stereo not drawn) was read as ALR H2O2 inh 99*, Bfl-1 A1 inh 0, AHR act 2, SUMO Mot1 rescue -11, VLA-4 inh 17 and Efflux pump inh 0.
`Cc1onc(C(=O)N2CCN(c3ccccc3)CC2)c1[N+](=O)[O-]` gave ALR H2O2 inh 95*, AHR act -1, VLA-4 inh -16 and Efflux pump inh 0.
For CCn1c(CC(=O)Nc2ccc(F)cc2)nnc1SCC(=O)Nc1nnc(C)s1 the results were ALR H2O2 inh 1, Bfl-1 A1 inh 0, AHR act -1, SUMO Mot1 rescue -2, VLA-4 inh 2 and Efflux pump inh 0.
COC(=O)c1cc(-c2ccc3c(c2)OCO3)nc2ccccc12 was read as ALR H2O2 inh 18, Bfl-1 A1 inh 0, AHR act 4, SUMO Mot1 rescue 296, VLA-4 inh -6 and Efflux pump inh 0.
For Cc1nnc(SCC(=O)NNC(=O)c2ccccc2)n1Cc1ccccc1 the results were ALR H2O2 inh -2, Bfl-1 A1 inh 1, AHR act 0, SUMO Mot1 rescue 7, VLA-4 inh 4 and Efflux pump inh 0.
C/C(=N/NC(=O)Cc1c(C)[nH][nH]c1=O)c1ccc(O)cc1 was read as ALR H2O2 inh 98*, Bfl-1 A1 inh -1, AHR act 0, SUMO Mot1 rescue 13, VLA-4 inh 16 and Efflux pump inh 0.
`Cc1ccc(S(=O)(=O)N2c3ccccc3NC(=O)C2CC(=O)Nc2ccccc2)cc1` (stereo not drawn) gave ALR H2O2 inh -6, Bfl-1 A1 inh 0, AHR act 64*, SUMO Mot1 rescue -12, VLA-4 inh 3 and Efflux pump inh 0.
For COc1ccc(OC)c(Nc2c3c(nc4ccccc24)CCC3)c1 the results were ALR H2O2 inh 98*, Bfl-1 A1 inh 1, AHR act 1, SUMO Mot1 rescue 8, VLA-4 inh -9 and Efflux pump inh 0.
For CCOC(=O)c1cnc(SC)nc1Oc1cccc(NS(=O)(=O)c2ccc(Cl)cc2)c1 the results were Bfl-1 A1 inh 0, AHR act 0, SUMO Mot1 rescue -1, VLA-4 inh -13 and Efflux pump inh 0.
Cc1cc(N=Cc2c(O)ccc3cc(Br)ccc23)no1 was read as ALR H2O2 inh -97, Bfl-1 A1 inh 0, AHR act 5, SUMO Mot1 rescue -37, VLA-4 inh 7 and Efflux pump inh 0.
For COc1ccc(OC)c2c1cc(C(=O)N[C@@H](Cc1ccccc1)C(=O)O)n2C the results were ALR H2O2 inh 17, Bfl-1 A1 inh 0, SUMO Mot1 rescue -7, VLA-4 inh 5 and Efflux pump inh 0.
For CCOc1ccc(C(CCc2ccccc2)NC(=O)c2ccccc2)cc1OCC (stereo not drawn) the results were ALR H2O2 inh 1, Bfl-1 A1 inh 0, AHR act -3, SUMO Mot1 rescue 38, VLA-4 inh 9 and Efflux pump inh 0.
For CCOc1ccccc1NC(=O)N1CCc2ccccc2C1 the results were ALR H2O2 inh 0, Bfl-1 A1 inh 1, AHR act 68*, SUMO Mot1 rescue 23, VLA-4 inh 9 and Efflux pump inh 0.
Cc1cc(=O)oc2cc(O)ccc12 was read as ALR H2O2 inh 29, Bfl-1 A1 inh 0, AHR act -1, SUMO Mot1 rescue -3, VLA-4 inh 4 and Efflux pump inh 0.
CC(NC(=O)CCC(=O)NC(C)c1ccccc1)c1ccccc1 (stereo not drawn) was read as ALR H2O2 inh -2, Bfl-1 A1 inh 0, AHR act -1, SUMO Mot1 rescue 0, VLA-4 inh 18 and Efflux pump inh 0.
For Cc1cccc2sc(NC(=O)c3ccc(Cl)s3)nc12 the results were ALR H2O2 inh 97*, Bfl-1 A1 inh -2, AHR act 48*, SUMO Mot1 rescue 7, VLA-4 inh 17 and Efflux pump inh 0.
